# Hit rate of the full screen: of about 320,000 compounds, about 2,100 (0.66%) were called active. About 53% were inconclusive and are not listed. The call rests on the fitted dose curve; in most records, active means well fitted inhibition curve with a large enough effect in the signal ratio, with a control signal flat (not every such curve was filed as active); inconclusive means small, poorly fitted or top-dose-only effect, or effect the other way, or a change in a side signal; inactive means flat fitted curve, though single readings scatter; the % refers to the signal ratio. Shown is part of a subset that was picked to be rich in actives.
# Test: qHTS Assay for Lipid Storage Modulators in Drosophila S3 Cells;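 on cell number change: cells counted by Cell Tracker Red CMTPX staining in the red channel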
# Conditions: BODIPY lipid droplet fluorescence, 18-24 h, cells fed with added oleic acid; cell number change: measured here: cell count max response; series mostly up to 46.1 µM
# How it was run: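 Drosophila S3 cells loaded with oleic acid (400 uM, as added) and compounds at several concentrations; lipid droplets imaged by 488-nm laser-scanning cytometry, 500–530 nm intensity and object ratio to cell channel. Percent activity normalized to 20 uM Triacsin C.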
# Potency means the concentration at half of the fitted maximal effect.
SMILES,Potency,cell number change [%]
Cc1ccc(C)c(NC(=O)c2ccc[n+](Cc3ccc([N+](=O)[O-])cc3)c2)c1,inactive,11.2
Cc1ccc(N2C(=O)C3C4C=CC(CC4)C3C2=O)c([N+](=O)[O-])c1 (stereo unspecified),inactive,
CCC(C)(C)NC(=O)CN(C(=O)C(=O)Nc1ccc2c(c1)OCCO2)C1CC1,1.16 µM (active),-1.67
CC(C)[C@H](N)c1cn([C@@H](CC(N)=O)C(=O)N2CCNCC2)nn1,inactive,10
CCOC(=O)Cn1cnc2scc(-c3ccc(C)c(C)c3)c2c1=O,inactive,4.4
Cc1cc(NC(=O)CCC(=O)N(CC(=O)NCC2CCCO2)c2ccc(Cl)c(Cl)c2)no1 (stereo unspecified),inactive,10.4
CC(=O)Nc1ccc(NC(=O)CSc2ncnc3sc(C)c(C)c23)cc1,13 µM (active),3.95
CCN1CCN(Cc2ccc(NC(=O)c3ccc(C)c(NC(=O)N4CCNC4=O)c3)cc2C(F)(F)F)CC1,inactive,25.7
CCOc1ccccc1C(=O)Nc1ccc(S(=O)(=O)Nc2nccc(C)n2)cc1,inactive,-4.06
CS(=O)(=O)Cc1ccc(C(=O)N(CCc2ccccc2)Cc2ccccc2)cc1,inactive,-0.348
C[C@H](NC(=O)c1nc[nH]c1C(=O)N[C@@H](Cc1ccccc1)C(=O)OC(C)(C)C)C(=O)OC(C)(C)C,inactive,1.8
CCN(Cc1ccncc1)C(=O)c1cc(COc2ccc(F)cc2F)on1,inactive,-20.5
Cc1ccc2nc(/C(C#N)=C\c3ccc(Oc4ccc(C(F)(F)F)cc4[N+](=O)[O-])cc3)[nH]c2c1,inactive,1.55
Cc1ccccc1C(=O)Nc1ccc2nc3n(c(=O)c2c1)CCCC3,inactive,22.5
COc1ccc(N2C(=O)c3ccccc3C2=O)cc1,inactive,2.95
COc1ccc(NC(=O)C2CCN(S(=O)(=O)c3c(C)noc3C)CC2)cc1OC,inactive,0.165
N/C(=N\OC(=O)c1ccc([N+](=O)[O-])cc1)c1ccc(Br)cc1,inactive,19
COc1ccc(S(=O)(=O)N2CCCC2C(=O)Nc2ccc(C(C)=O)cc2)cc1 (stereo unspecified),inactive,-11.3
COc1ccc(CCNC(=O)c2cc3c(=O)n4ccccc4nc3n(Cc3ccco3)c2=N)cc1OC,inactive,-20.4
Cc1ccc(-n2ncc3c2CC(C)(C)CC3NC(=O)CCn2cncn2)cc1 (stereo unspecified),inactive,-18.7
O=C(O)c1ccccc1C(=O)N1CCN(C(=O)c2ccccc2Cl)CC1,inactive,18.7
O=C(CC(=O)N/N=C/c1ccc(Cl)cc1Cl)NCc1ccccc1,inactive,-3.68
NC(=O)C1(N2CCCCC2)CCN(C(=O)CSc2nc3ccccc3s2)CC1,inactive,-22.8
Cc1ccccc1N1C(=O)C(Oc2ccc(Cl)cc2)C1CNCCCOC(C)C (stereo unspecified),23.1 µM (active),-13.5

SMILES,Potency,cell number change [%]
CCN=C1S/C(=C/c2ccc(-c3ccc(F)cc3)o2)C(=O)N1CC,18.4 µM (active),4.49
O=C(CN1C(=O)CCS(=O)(=O)c2ccccc21)Nc1ccc2c(c1)OCCO2,inactive,-1.7
COc1ccccc1C(=O)NCCn1cc(SCC(=O)NCC2CCCO2)c2ccccc21 (stereo unspecified),18.4 µM (active),-16.8
CC(C)OCCCNC(=O)C(NC(=O)c1ccc(Cl)cc1)C(C)C (stereo unspecified),inactive,4.94
COc1cccc(NC(=O)C2C3C=CC4(O3)C2C(=O)N(CCCN2CCCCC2)C4C(=O)NC2CCCCC2)c1 (stereo unspecified),inactive,1.59
O=C(NC(=S)Nc1ccc(S(=O)(=O)Nc2nccs2)cc1)c1ccc(Br)o1,inactive,
COc1ccc(OC)c(S(=O)(=O)NNC(=S)Nc2ccc3c(c2)OCO3)c1,inactive,5.94
CC1CC1C(=O)OCC(=O)NCc1ccccc1Cl (stereo unspecified),32.6 µM (active),-18.4
CC1(C)CC2CC(C)(CN2S(=O)(=O)c2ccc(C(=O)Nc3ccc(Cl)c(S(=O)(=O)N4CCOCC4)c3)cc2)C1 (stereo unspecified),5.8 µM (active),
O=C(CN1C(=O)S/C(=C\c2ccccc2F)C1=O)NC1CCS(=O)(=O)C1 (stereo unspecified),inactive,-4.18
CC1(C)COCN1C(=O)c1ccc(C#N)cc1,inactive,5.63
CC(C)(C)c1ccc(Cn2nnc3c(=O)[nH]c(C4CCN(C(=O)c5ccco5)CC4)nc32)cc1,20.6 µM (active),-8.06
O=C(/C=C/c1ccc2c(c1)OCO2)Nc1nncs1,inactive,12.8
CCS(=O)(=O)N1Cc2ccccc2CC1C(=O)Nc1ccc(C)cc1 (stereo unspecified),inactive,
O=S1(=O)c2ccccc2Nc2ccccc21,inactive,5.2
COc1ccc(C(=O)NC(=S)NNC(=O)c2ccco2)cc1,inactive,-19.8
O=C(O)c1ccccc1-n1cnnn1,inactive,-10.9
CCN1CCN(Cc2c(C)[nH]c3ccc(OC)cc3c2=O)CC1,inactive,9.98
Cc1nn(CC#N)c(=O)n1-c1ccccc1,inactive,5.19
O=C(CCSc1nc(-c2ccc3c(c2)OCO3)cc(C(F)(F)F)n1)NCc1ccccc1,inactive,-16.9
C=CCOc1ccccc1CN(CCc1ccccc1)C(=O)c1cccc(S(C)(=O)=O)c1,4.11 µM (active),1.8
CC(C)(C)OC(=O)N1CCN(c2ccc(NC(=O)c3ccco3)cc2)CC1,3.26 µM (active),4.03
COc1ccccc1NC(=O)CCNC(=O)c1ccc(C)cc1,inactive,
COc1cccc(/C=N/NC(=O)c2nc(-c3ccccc3)cc(-c3ccccc3)n2)c1O,inactive,-7.98

# Source: PubChem BioAssay AID2685 (National Center for Advancing Translational Sciences (NCATS), 2010)
